Laboratory results published in the supplement of paper PMC10646978.
± gives the standard deviation.

Legend:
Details in all cases: modulator concentration 10 µM
[1] = tested on: RAW-Dual (murine macrophage reporter line); assay: NF-kB reporter (SEAP) activity fold change vs agonist alone; higher = enhanced NF-kB activity
How it was run: (§1)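 RAW-Dual murine macrophage reporter cells were seeded at 50 000 per well in 384-well plates and pre-incubated 1 hour at 37 °C with compound pin-transferred to 10 μM final. After 1 hour, a PRR agonist was added and cells incubated overnight. Supernatant NF-κB (SEAP, QUANTI-Blue, 620 nm absorbance) and IRF (Lucia luciferase, QUANTI-Luc, luminescence) signals were divided by the mean agonist-only control on the same plate to give fold change. Two replicate plates were averaged, with errors by propagation.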

[2] = tested on: RAW-Dual (murine macrophage reporter line); assay: IRF reporter (Lucia luciferase) activity fold change vs agonist alone; higher = enhanced IRF activity
How it was run: as §1

[3] = tested on: RAW-Dual (murine macrophage reporter line); assay: viability score (confluency relative to resting cells, overnight) (fraction); higher = more viable, active = viable (0.7 or more)
How it was run: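 RAW-Dual macrophages in 384-well plates were incubated overnight with compound, final concentration 10 μM. Confluency images from IncuCyte were processed in IncuCyte software into two masks covering all imaged wells. The viability score is each well's confluency relative to resting cells, and a compound met the cutoff when both masks exceeded 70% of resting cells.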

[4] = agonist: CpG ODN 1826 0.5 ug/mL

| Structure (SMILES) | NF-kB reporter [1, 4] | NF-kB reporter ([1]; agonist: LPS 0.1 ug/mL) | NF-kB reporter ([1]; agonist: MPLA […]) | IRF reporter ([2]; agonist: 3'3'-cGAMP 10 ug/mL) | IRF reporter ([2]; agonist: LPS 0.1 ug/mL) | IRF reporter ([2]; agonist: MPLA […]) | viability score [3] |
| --- | --- | --- | --- | --- | --- | --- | --- |
| CCCc1nc(-c2ccccc2)c(-c2ccc(OC)c(OC)c2)c(=O)[nH]1 | 0.803 ± 0.067 | 0.844 ± 0.1 | 1.06 ± 0.1 | 0.933 ± 0.057 | 1.46 ± 0.084 | 1.78 ± 0.16 | 1.01 (active) |
| O=S(=O)(NCCn1ccn2nccc12)c1ccccc1Br | 0.86 ± 0.053 | 0.904 ± 0.091 | 1.02 ± 0.065 | 0.989 ± 0.049 | 1.14 ± 0.18 | 1.23 ± 0.34 | 0.983 (active) |
| COc1cc(O)c(C(=O)Nc2nc(C(=O)NCCN(C(C)C)C(C)C)cs2)cc1OC | 1.25 ± 0.33 | 1.01 ± 0.073 | 1.13 ± 0.087 | 0.997 ± 0.038 | 0.907 ± 0.1 | 0.973 ± 0.18 | 0.994 (active) |
| CC(C)(C)c1ccc(C(=O)CCCN2CCC(OC(c3ccccc3)c3ccccc3)CC2)cc1 | 0.99 ± 0.25 | 1.05 ± 0.081 | 1.02 ± 0.073 | 0.646 ± 0.024 | 1.18 ± 0.23 | 1.21 ± 0.13 | 1 (active) |
| NC(=O)c1ccc(N2CCOCC2)c([N+](=O)[O-])c1 | 1.04 ± 0.087 | 1 ± 0.089 | 0.935 ± 0.026 | 0.984 ± 0.067 | 1.02 ± 0.05 | 1.01 ± 0.1 | 0.993 (active) |
| CCOC(=O)C1=C(C)NC(C)=C(C(=O)OC)C1c1ccco1 (configuration not stated) | 1.03 ± 0.17 | 0.955 ± 0.1 | 1.03 ± 0.086 | 0.95 ± 0.037 | 1.14 ± 0.18 | 1.2 ± 0.25 | 1.01 (active) |
| C#CCCCCCCCCCCCC(O)CC(O)COC(C)=O (configuration not stated) | 1.1 ± 0.34 | 1.06 ± 0.055 | 1.13 ± 0.083 | 0.832 ± 0.11 | 1.17 ± 0.19 | 1.41 ± 0.19 | 1 (active) |
| Cc1cc(CCC(=O)N(C)C2CN(c3ccc4nnc(C)n4n3)C2)ccc1F | 1.11 ± 0.058 | 1.1 ± 0.091 | 0.918 ± 0.046 | 1.19 ± 0.073 | 1.12 ± 0.095 | 1.11 ± 0.16 | 0.979 (active) |
| CCC(C(=O)N1CC(Nc2cnccn2)C1)c1ccccc1 (configuration not stated) | 0.995 ± 0.052 | 1.06 ± 0.12 | 0.996 ± 0.14 | 1.03 ± 0.067 | 1.24 ± 0.085 | 1.19 ± 0.09 | 0.984 (active) |
| CC1(C)[C@H](C(=O)O)N2C(=O)C[C@H]2S1(=O)=O | 0.998 ± 0.11 | 1.05 ± 0.079 | 1.06 ± 0.033 | 0.944 ± 0.072 | 0.931 ± 0.038 | 0.859 ± 0.068 | 0.994 (active) |
| CCCCCCC1OCC2(CO)C(C)C=C(C)C1C2C (configuration not stated) | 0.532 ± 0.075 | 0.697 ± 0.082 | 0.716 ± 0.067 | 1.31 ± 0.075 | 1.05 ± 0.17 | 1.21 ± 0.24 | 0.898 (active) |
| O=C1SC(=Cc2ccc([N+](=O)[O-])cc2)C(=O)N1Cc1ccccc1 | 0.98 ± 0.064 | 1.04 ± 0.069 | 0.951 ± 0.071 | 0.989 ± 0.042 | 1.5 ± 0.28 | 1.23 ± 0.12 | 1 (active) |
| CN1CCc2c(sc3[nH]c(=S)n(CCc4ccccc4)c(=O)c23)C1 | 0.753 ± 0.063 | 0.814 ± 0.042 | 0.967 ± 0.11 | 0.778 ± 0.042 | 1.28 ± 0.083 | 1.39 ± 0.17 | 1.01 (active) |
| CC(C)CN(C[C@@H](O)[C@H](Cc1ccccc1)NC(=O)O[C@H]1CO[C@H]2OCC[C@H]21)S(=O)(=O)c1ccc(N)cc1 | 1.74 ± 0.13 | 1.08 ± 0.054 | 1.85 ± 0.069 | 0.916 ± 0.053 | 1.04 ± 0.071 | 1.02 ± 0.1 | 0.997 (active) |
| O=C(NCc1cccc(Cl)c1)c1cnc2n(c1=O)CCS2 | 1.03 ± 0.11 | 1.02 ± 0.1 | 0.974 ± 0.054 | 0.976 ± 0.035 | 1.04 ± 0.054 | 1.09 ± 0.19 | 0.999 (active) |
| COc1cc2c(cc1Cc1cccc(Cl)c1F)c(=O)c(C(=O)O)cn2[C@H](CO)C(C)C | 0.941 ± 0.14 | 1.04 ± 0.27 | 1.25 ± 0.085 | 0.822 ± 0.026 | 1.13 ± 0.12 | 0.848 ± 0.079 | 0.936 (active) |
| CN(C)CCNC(=O)C(=O)NC(c1ccccc1)c1ccccc1 | 1.03 ± 0.11 | 1.01 ± 0.089 | 0.95 ± 0.027 | 0.998 ± 0.042 | 1.03 ± 0.091 | 0.962 ± 0.12 | 0.996 (active) |
| O=[N+]([O-])c1ccc(CSc2nc3ccccc3[nH]2)cc1 | 0.971 ± 0.076 | 0.87 ± 0.048 | 1.01 ± 0.024 | 0.834 ± 0.048 | 1.02 ± 0.13 | 1.12 ± 0.11 | 0.995 (active) |
| CC(C)Oc1cccc(C(=O)NC(=S)N2CCN(c3ccc([N+](=O)[O-])cc3)CC2)c1 | 0.83 ± 0.064 | 0.943 ± 0.053 | 1.09 ± 0.1 | 0.829 ± 0.038 | 1.19 ± 0.089 | 1.34 ± 0.15 | 1.02 (active) |
| COc1ccc(Cl)cc1S(=O)(=O)NCc1ccccn1 | 1.11 ± 0.07 | 0.901 ± 0.1 | 0.986 ± 0.026 | 1.01 ± 0.059 | 1.01 ± 0.1 | 0.936 ± 0.15 | 0.996 (active) |
| CCOC(=O)C1=C(C)NC(C)=C(C(=O)OCC)C1c1ccco1 | 1.03 ± 0.09 | 1.01 ± 0.066 | 1.14 ± 0.087 | 0.82 ± 0.16 | 0.999 ± 0.12 | 0.888 ± 0.28 | 0.996 (active) |
| CCOC(=O)C1=C(C)N(c2ccc(OC)cc2)C(=O)C1=Cc1ccc(C(C)C)cc1 | 0.903 ± 0.067 | 1.01 ± 0.083 | 0.804 ± 0.1 | 0.883 ± 0.03 | 1.36 ± 0.21 | 1.33 ± 0.12 | 0.997 (active) |
| CCCCOc1ccc(CC(=O)NO)cc1 | 1.69 ± 0.38 | 1.56 ± 0.37 | 1.34 ± 0.076 | 0.241 ± 0.0073 | 0.87 ± 0.19 | 0.815 ± 0.062 | 0.999 (active) |
| CC(=O)c1c(C(C)=O)c(C)n(-c2ccccc2N)c1C | 1.04 ± 0.081 | 0.992 ± 0.1 | 1.01 ± 0.1 | 0.983 ± 0.069 | 1.3 ± 0.21 | 1.43 ± 0.35 | 1.01 (active) |
| CC(=O)Nc1cccs1 | 1.09 ± 0.14 | 1.06 ± 0.072 | 0.986 ± 0.035 | 0.944 ± 0.12 | 1.07 ± 0.11 | 1.04 ± 0.078 | 0.998 (active) |
| COc1cc2nccc(Oc3ccc(NC(=O)Nc4cc(C)on4)c(Cl)c3)c2cc1OC | 0.178 ± 0.022 | 0.66 ± 0.062 | 0.639 ± 0.057 | 0.626 ± 0.028 | 0.938 ± 0.066 | 1.02 ± 0.1 | 1 (active) |
